Vif-APOBEC3F blk – Vif-A3F binding inhibition; HeLa A3F-eYFP + Vif (tagged APOBEC3F with the HIV-1 protein that degrades it), YFP fluorescence increase; Potency, µM (highest dose often 46.1 µM), for the others: at the top dose activity, negative = active; 390,000 compounds, 0.2% hits; AID 602313; also: potency is read from the fitted curve at half-maximal effect; % of control where 0% means no effect; nearly all actives have a fitted effect of over 65% in size
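Fluorescence increase (Ex 488/Em 500-530) after overnight compound treatment at 37 deg C flags inhibition of Vif-driven A3F-eYFP loss in stable HeLa A3F-eYFP/Vif cells seeded overnight beforehand.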
Giardia killer – Giardia lamblia killing | Giardia lamblia trophozoite viability | activity change, % at 7.66 µM, hits read low | 340,000 compounds, 0.15% hits | AID 540267; in the data active = activity change below about -80%; inconclusive = between about -30% and that limit;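 also: parasites exposed to compound for two days anaerobically before the ATP read; % is scaled to controls: 0 for no effect and ±100 for the full control effect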
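Giardia lamblia trophozoites (100 cells/well) were incubated with compounds for 48 h at 37 deg C under anaerobic conditions. Viability was read as ATP content by one-step luminescence after 15-30 min at room temperature.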
SW480 rereplic – DNA re-replication induction in SW480 cells; SW480 DNA re-replication, Hoechst DNA content imaging, 48 h; 340,000 compounds, 1.8% hits; Potency, µM (top dose mostly 46.1 µM), for inactives: at the highest dose re-replication activation, most hits filed as activators; also: potency is read from the fitted curve at half-maximal effect; % of control where 0% means no effect; nearly all actives have a fitted effect of over 55% in size
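250 cells/well; 23 nL cpd via pin tool; 48 hr, 37 C, 5% CO2; Hoechst 40 min; imager read of total nuclear intensity, ex 405/em 500-530 nm.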
MCF10A rerep – DNA re-replication induction in MCF 10a cells; Potency, µM (series often up to 46.1 µM), without a hit: at the highest dose activity, positive = re-replication, hits mostly activators; MCF 10A DNA re-replication, Hoechst nuclear intensity, 48 h; 350,000 compounds, 2.9% hits; also: potency is read from the fitted curve at half-maximal effect; % of control where 0% means no effect; nearly all actives have a fitted effect of over 50% in size
IL1B secr inh – inflammasome signaling inhibition, IL-1 beta readout | THP-1 LPS/ATP IL-1B secretion, AlphaLISA, 16 h; active compounds read low | activity change, % at 57.5 µM | 360,000 compounds, 4.7% hits; in the data active = activity change below about -50%; inconclusive = mostly about -30% to -49%; also: % is scaled to controls: 0 for no effect and ±100 for the full control effect
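THP-1 cells pretreated 1 hr with compounds (up to 57.5 uM final), then stimulated with LPS (250 ng/mL final) plus ATP (1.25 mM final); secreted IL-1B measured by AlphaLISA after 16 hr, decreased signal indicating inhibition.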
Vif-A3G inh – Vif-A3G binding inhibition. Q9HC16. HeLa A3G-eYFP + Vif (tagged APOBEC3G with the HIV-1 protein that degrades it), YFP fluorescence, overnight. Potency, µM (top dose mostly 46.1 µM), for inactives: at the top dose activity, negative = active, usual class: inhibitors. 410,000 compounds, 0.076% hits. AID 602310; also: potency is read from the fitted curve at half-maximal effect; % is scaled to controls: 0 for no effect and ±100 for the full control effect; nearly all actives have a fitted effect of over 60% in size
Target sequence (Q9HC16 whole entry, looked up): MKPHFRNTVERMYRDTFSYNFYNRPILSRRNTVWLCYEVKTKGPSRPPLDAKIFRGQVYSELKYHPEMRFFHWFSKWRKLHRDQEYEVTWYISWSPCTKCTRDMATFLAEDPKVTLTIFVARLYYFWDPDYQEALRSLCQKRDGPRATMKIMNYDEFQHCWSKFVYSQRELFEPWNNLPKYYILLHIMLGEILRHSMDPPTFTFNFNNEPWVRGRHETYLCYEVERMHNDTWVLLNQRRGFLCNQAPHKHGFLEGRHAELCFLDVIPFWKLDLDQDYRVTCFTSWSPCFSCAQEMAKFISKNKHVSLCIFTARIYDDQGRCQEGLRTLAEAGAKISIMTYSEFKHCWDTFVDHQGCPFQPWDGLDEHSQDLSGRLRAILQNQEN
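Read-out is eYFP fluorescence (Ex 488/Em 500-530) from Vif-expressing HeLa A3G-eYFP cells; more signal means A3G escaped Vif-mediated degradation. Cells plated overnight, compound pinned in, incubated overnight at 37 deg C.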
* = called active by the depositor. Only some compounds are listed: those with a hit (about 6.9% of all), similar ones and a draw of the others. Unless noted, calls follow the shape of the dose curve; as a rule, active = well fitted curve in the direction sought with a large enough effect; inconclusive = small, poorly fitted or top-dose-only effect, or another doubt; inactive = no such curve, though single readings can be large; an effect the other way counts as inactive or inconclusive.

CCCn1nnc(NC(=O)/C=C/c2ccccc2)n1 was read as Vif-APOBEC3F blk -5%, Giardia killer 5, SW480 rereplic -11%, MCF10A rerep 0%, IL1B secr inh -2 and Vif-A3G inh -5%.
For COc1ccc2cc(C#N)c(N3CCOCC3)nc2c1 the results were Vif-APOBEC3F blk 7%, Giardia killer -3, SW480 rereplic 5%, MCF10A rerep 8%, IL1B secr inh 24 and Vif-A3G inh -10%.
For CCCC(=O)NC(=S)Nc1cccc(Cl)c1N1CCCC1 the results were Vif-APOBEC3F blk 4%, Giardia killer -23, SW480 rereplic inconclusive, MCF10A rerep 18µM*, IL1B secr inh 66 and Vif-A3G inh -4%.
`CCc1ccc(NC(=O)C(CC)Sc2nc3cc4c(cc3c(=O)n2Cc2ccco2)OCO4)cc1` (configuration not stated) gave Vif-APOBEC3F blk -11%, Giardia killer 6, SW480 rereplic inconclusive, MCF10A rerep 18µM*, IL1B secr inh 0 and Vif-A3G inh inconclusive.
`O=C(CNC(=O)c1ccccc1Br)N/N=C/c1ccccc1O` gave Vif-APOBEC3F blk 10%, Giardia killer 8, SW480 rereplic inconclusive, MCF10A rerep inconclusive, IL1B secr inh 132 and Vif-A3G inh -3%.
`Oc1c(Cl)cc(Cl)cc1/C=N/NC(=S)NC1CC2C=CC1C2` (configuration not stated) gave Vif-APOBEC3F blk inconclusive, Giardia killer 2, SW480 rereplic 18µM*, MCF10A rerep 7.3µM*, IL1B secr inh -13 and Vif-A3G inh -1%.
CCCCCn1c(=N)c(S(=O)(=O)c2ccccc2)cc2c(=O)n3ccccc3nc21 was read as Vif-APOBEC3F blk -13% and Vif-A3G inh -2%.
CCCCn1c(C)nc2cc(S(=O)(=O)N3CCOCC3)ccc21 was read as Vif-APOBEC3F blk -22%, Giardia killer 10, SW480 rereplic 4%, MCF10A rerep 0%, IL1B secr inh 3 and Vif-A3G inh 2%.
Screening COc1ccc(C(C(=O)NC2CCCC2)N(C(=O)c2snc(-c3ccc(F)cc3)c2N)c2cccc(F)c2)cc1 (configuration not stated) returned Vif-APOBEC3F blk -24%, Giardia killer 6, SW480 rereplic 21µM*, MCF10A rerep inconclusive, IL1B secr inh 40 and Vif-A3G inh 0%.
`COc1ccc(C(=O)NCc2ccc3[nH]c(C)cc3c2)cc1OC` gave Vif-APOBEC3F blk 0%, Giardia killer -6, SW480 rereplic 75%, MCF10A rerep 4.6µM*, IL1B secr inh -10 and Vif-A3G inh 0%.
For COc1cc(OC)cc(C(=O)Nc2ccc3nc(N4CCC(C)CC4)cc(C)c3c2)c1 the results were Vif-APOBEC3F blk -3% and Vif-A3G inh 1%.
For CCCc1[nH]nc2c1C(c1cccnc1)C(C#N)=C(N)O2 (configuration not stated) the results were Vif-APOBEC3F blk 0%, Giardia killer 5, SW480 rereplic -5%, MCF10A rerep -2%, IL1B secr inh -15 and Vif-A3G inh 1%.
Screening COc1ccc(OCCCC(=O)Nc2cccnc2)cc1 returned Vif-APOBEC3F blk -4%, Giardia killer 9, SW480 rereplic -3%, MCF10A rerep -1%, IL1B secr inh 6 and Vif-A3G inh inconclusive.
`CCOCCc1nnc(N)s1` gave Vif-APOBEC3F blk 1%, Giardia killer 4, SW480 rereplic 15µM*, MCF10A rerep 8.2µM*, IL1B secr inh -3 and Vif-A3G inh 2%.
CCN1CCN(Cc2ccc(NC(=O)c3ccc(C)c(NC(=O)c4ccno4)c3)cc2C(F)(F)F)CC1 was read as Vif-APOBEC3F blk -1%, Giardia killer -1, SW480 rereplic -2%, MCF10A rerep -7%, IL1B secr inh -65* and Vif-A3G inh -1%.
Screening COc1ccc(/C=C/C(=O)NC(=S)NNC(=O)c2cccs2)cc1 returned Vif-APOBEC3F blk -7%, Giardia killer -23, SW480 rereplic 23µM*, MCF10A rerep 10µM*, IL1B secr inh 64 and Vif-A3G inh inconclusive.
Cc1nn(-c2ccc(N3CCOCC3)nn2)c(C)c1CCC(=O)NCc1ccc(Cl)cc1 was read as Vif-APOBEC3F blk 3% and Vif-A3G inh 1%.
For CCOc1ccc(-c2cc(C(=O)Oc3ccc(C#N)cc3)no2)cc1 the results were Vif-APOBEC3F blk 0% and Vif-A3G inh -2%.
`O=c1c2ccccc2sn1-c1ccccc1F` gave Vif-APOBEC3F blk inconclusive, IL1B secr inh -107* and Vif-A3G inh inconclusive.
Screening CC[n+]1ccc(/C=C/c2ccc(N(C)C)cc2)c2ccccc21 returned Vif-APOBEC3F blk -3%, Giardia killer -29, SW480 rereplic -39%, MCF10A rerep 4%, IL1B secr inh -106* and Vif-A3G inh 9%.
Cc1oc2c(cc(NS(=O)(=O)c3cccs3)c3ccccc32)c1C(=O)OC(C)C was read as Vif-APOBEC3F blk -3%, Giardia killer -2, SW480 rereplic 0%, MCF10A rerep 13µM*, IL1B secr inh 20 and Vif-A3G inh -8%.
For NC(N)=N/N=C/c1ccc(Cl)cc1Cl the results were Vif-APOBEC3F blk -1%, Giardia killer 0, SW480 rereplic inconclusive, MCF10A rerep 1%, IL1B secr inh -99* and Vif-A3G inh 1%.
Screening CCS(=O)(=O)c1ncc(N(Cc2ccco2)Cc2ccccc2F)c(C(=O)Nc2cccc(Cl)c2)n1 returned Vif-APOBEC3F blk 1% and Vif-A3G inh 0%.
For COC(=O)[C@@]12C[C@@H](CC(=O)NCc3cccc4ccccc34)C(=O)N(Cc3ccccc3)C1=CCC(C)(C)C2 the results were IL1B secr inh -61*.
Cn1c(N2CCN(S(=O)(=O)c3ccc(F)cc3)CC2)nc2ccccc21 was read as Vif-APOBEC3F blk 5%, Giardia killer 2, SW480 rereplic 3%, MCF10A rerep 17%, IL1B secr inh 0 and Vif-A3G inh 1%.

From PubChem BioAssay
